From the OligoGym collection come the findings set out here.
Also: reference of the scale not given here.

The assay addresses DMXL1. The assay is described as follows: pooled miR-30 sensor sort-seq; sequence = guide strand. To be noted: shRNA.
Consider TAATTCTTGCTTTACCTCCAGG, for which the sensor-assay potency score (higher = more potent) is -0.447. To AAATAGTACATAATTGTCCCAT belongs 0.365. Sequence TTTTCTATAATTCTGAATCAGA registered a sensor-assay potency score (higher = more potent) of -0.788.

Consider TTTCTATTAATGGTAGATCTGG, for which the sensor-assay potency score (higher = more potent) is -0.715.

Regarding TTCGCTAATATATACAACTAAG, the sensor-assay potency score (higher = more potent) was -0.796. With TTGTTTCTGAAAACACTGCTAT, the sensor-assay potency score (higher = more potent) came out at 0.009. The figure for TTGAACTCGTTCTTTACTGGAA is -0.246; for TTTCATTAAATGAACTTGGGAA it is 0.382.

The sequence TTGACTGCTTTCACATTTGTTT had a sensor-assay potency score (higher = more potent) of -0.678. For TAACATTTCCATAAGACGCTGC, the sensor-assay potency score (higher = more potent) came to 0.508. Turning to TTACACATTCTACTTTAGGCAA, the sensor-assay potency score (higher = more potent) was -0.183. The figure for TTTAACACTATGACATACTGAT is 0.376; for TTCTTGAACATCATGACTGGAA it is -0.0948. The sequence TACATTTCTAAATAGTATCTAC registered a sensor-assay potency score (higher = more potent) of -0.076. In the case of TTATTTGAAAATTAGGATGGGA, the sensor-assay potency score (higher = more potent) stood at 0.431.
